# Screen size: about 1,100 compounds; about 860 (78%) were called active. Not shown: some 19% with an inconclusive outcome. Calls come from the whole dose curve; as a rule, active = well fitted activation curve with a large enough effect; inconclusive = small, poorly fitted or top-dose-only effect; inactive = flat fitted curve, though single readings scatter. The set was probably picked from earlier hits. Some of the results follow.
# Assay: qHTS of Nrf2 Activators: Hit Validation in Primary Assay; note: nearly all actives have a fitted effect of over 70% in size; for activation: 0% is about no effect
# Conditions: Nrf2/ARE reporter cell assay; Potency: activation; series mostly up to 46.1 µM; activation: at the top concentration
# From the text: Many diseases have some form of oxidative stress injury and ties to inflammation, causing a host of problems for the patient. The antioxidant response element (ARE) plays an important role in alleviating the harmful effects of oxidative stress. The antioxidant response element (ARE) is a transcriptional regulatory element involved in the activation of genes coding for a number of antioxidant proteins and detoxifying enzymes. These enzymes work in concert to protect tissues from oxidative insults and chemical toxicities in human hepatocytes and immune cells. The protective effects of ARE activation are primarily triggered through Nrf2 (NF-E2-related factor) binding to and activating AREs. It is known that Nrf2 controls the production of over 250 antioxidant and detoxification proteins (Hu et al., 2006), thereby protecting tissues by increasing cellular antioxidant content and suppressing inflammatory signaling pathways. The transcription factor Nrf2 is a central link between oxidative chemicals, such as phenolic antioxidants and electrophilic compounds, and the activation of ARE. Nrf2 levels are constitutively low as a consequence of its interaction with Keap1, which targets its degradation (Zipper and Mulcahy, 2002). Electrophiles react with key cysteine residues in Keap1, releasing Nrf2 and allowing its translocation to the nucleus. Once within the nucleus, Nrf2 complexes with coactivators such as p300, and binds to the AREs to induce gene transcription of cytoprotective enzymes, resulting in the prevention of toxicity. Activation of Nrf2 protects tissues by increasing cellular antioxidant content and suppressing inflammatory signaling pathways. Identifying novel and potent Nrf2 activators by using the AREc32 cell line to detect ARE activation by small molecules will lead to the identification and development of probes to study protective pathways in multiple tissues. These specific probes are essential to study the ARE pathway, and eventually to determine whether this pathway does activate genes that could protect against a host of diseases, including cardiovascular diseases, obesity, diabetes, Alzheimer's, and Parkinson's disease.
# This project's aim is to identify novel and potent Nrf2 activators by using the AREc32 cell line to detect ARE activation by small molecules, which will lead to the identification and development of probes to study the ARE pathway.
# NIH Chemical Genomics Center [NCGC]
# NIH Molecular Libraries Probe Centers Network [MLPCN]
# Assay Submitter (PI): Curtis Klaassen, University of Kansas Medical Center
# Quantification of ARE activation after compound treatment was measured by the Steady-Glo Luciferase (R) assay system (Promega) in AREc32_fluc stable cells. The Steady-Glo reagent acts by cell lysis and generation of a luminescent signal proportional to ARE activation, through the luciferase reporter in the AREc32 stable cell line. AREc32_fluc cells were harvested from T225 flask and resuspended in phenol red free OPTI-MEM medium with 5% FBS. Then 5 microL of 200,000 cells/mL resuspended cells were dispensed into each well of white, solid bottom, 1536-well tissue culture-treated plates using a Multidrop Combi dispenser. After overnight culture at 37 degrees C with 5% CO2, a total of 23 nL of compounds at 5 selected concentrations from the MLSMR/Sytravon or positive control (40 uM stock of CDDO-IM and 2 mM of tBHQ) in DMSO was transferred to each well of the assay plate using a pintool (Kalypsys, San Diego, CA), and the plates were further incubated at 37 degrees C with 5% CO2 for 24 hours. After that, 2 microL of Steady Glo luminescent substrate mix (Promega) was added to each well. The plate was incubated at room temperature for 30 minutes. The plates were measured on a ViewLux plate reader (PerkinElmer) with clear filter.
# Potency is the fitted concentration of half-maximal effect.
SMILES,Potency,activation
Cn1c(=O)n(C)c2cc(NC(=O)c3cccc([N+](=O)[O-])c3)c(Br)cc21,13 µM (active),
Cc1nc(Nc2ccccc2F)c2oc3ccccc3c2n1,2.31 µM (active),
Cc1nc(NC(=O)/C=C/c2ccccc2)n[nH]1,3.66 µM (active),
NC(=O)c1oc2ccccc2c1NC(=O)c1ccccc1,2.59 µM (active),
COc1cc(OC)cc(C(=O)O/N=C(\N)c2cccc(C)c2)c1,,21.2% (inactive)
N/C(=N\OC(=O)c1cccc2ccccc12)c1cccnc1,,5.33% (inactive)
COc1ccc(C)c2sc(NC(=O)CCS(=O)(=O)c3ccccc3)nc12,4.11 µM (active),
O=C1COc2ccc(C(=O)COC(=O)/C=C/c3ccco3)cc2N1,2.06 µM (active),
O=C(CN1CCN(Cc2ccccc2Cl)CC1)N/N=C/C=C/c1ccco1,2.59 µM (active),
Cc1nc2sc(C(=O)c3ccccc3)c(N)c2c2c1CCCC2,3.66 µM (active),
O=C1/C(=C\c2ccc(Cl)cc2)CCC1CNc1ccc(Cl)cc1 (configuration not stated),3.66 µM (active),
c1ccc(CSc2nccc(-c3ccco3)n2)cc1,20.6 µM (active),
COC(=O)c1c(NC(=O)/C=C/c2ccco2)sc2c1CCC2,0.461 µM (active),
O=C(N/N=C/C=C/c1ccco1)c1cccc([N+](=O)[O-])c1,0.366 µM (active),
Cc1ccsc1-c1ccnc(-n2cccc2)n1,11.6 µM (active),
O=[N+]([O-])c1ccc(SCc2ccco2)cc1N1CCOCC1,2.31 µM (active),
Cc1cccc(-c2nnc(-c3cccc4ccccc34)o2)c1,5.17 µM (active),
CCNc1ccc(-c2nc(-c3ccco3)no2)cc1[N+](=O)[O-],1.46 µM (active),
c1ccc(-c2cc3c(-n4cccc4)ncnc3o2)cc1,2.06 µM (active),
O=C(COc1cccnc1[N+](=O)[O-])Nc1cccc2ccccc12,16.4 µM (active),
O=[N+]([O-])c1ccc(/C=N/Nc2ccc3ccccc3c2)o1,2.91 µM (active),
O=C(Nc1nccc(-c2cccs2)n1)c1cccs1,2.59 µM (active),

SMILES,Potency,activation
c1coc(-c2ccnc3nc(-n4cccc4)nn23)c1,4.11 µM (active),
CS(=O)(=O)c1nc(S(=O)(=O)c2ccc(Cl)cc2)c(N2CCC3(CC2)OCCO3)s1,9.2 µM (active),
O=[N+]([O-])c1cc(-c2nc(-c3ccccc3)no2)ccc1NCc1cccnc1,2.31 µM (active),
c1coc(CNc2ncnc3c2oc2ccccc23)c1,3.66 µM (active),
S=c1[nH]nc(-c2ccncc2)n1/N=C/C=C/c1ccco1,8.2 µM (active),
Cc1ccc2cccc(NC(=S)NC(=O)c3ccccc3)c2n1,4.61 µM (active),
Cc1nnc2n1N=CC=C(c1ccccc1)S2,3.66 µM (active),
CC(C)(C)SCCNC(=O)/C=C/c1cccc([N+](=O)[O-])c1,,12.4% (inactive)
O=C(/C=C/c1ccco1)Nc1ccc2nn(-c3ccccc3)nc2c1,7.31 µM (active),
CC(/C=N/NC(=O)Cc1cccn1C)=C\c1ccco1,1.46 µM (active),
CNc1ccc(Br)cc(C(=O)/C=C/c2cccc(Cl)c2Cl)c1=O,1.84 µM (active),
COc1ccc(Cc2c(-c3ccccc3)nc3c4ccccc4ccn23)c(C)c1,6.51 µM (active),
O=[N+]([O-])c1ccccc1N/N=C/c1c[nH]c2ccccc12,2.59 µM (active),
Cc1cc(C)c2c(NC(=S)NC(=O)c3ccccc3)nn(C)c2n1,7.31 µM (active),
Nc1c(C(=O)c2cccs2)oc2ccccc12,6.51 µM (active),
CN1CCN(C(=O)CCN2C(=O)/C(=C/c3cccc(Br)c3)SC2=S)CC1,5.17 µM (active),
O=C(Nc1ncc2c(n1)-c1ccccc1CC2)c1cccs1,2.31 µM (active),
c1cncc(-c2nc(NCc3ccco3)c3ccccc3n2)c1,5.17 µM (active),
O=C(NC(=S)Nc1ccccc1O)c1ccccc1Cl,2.31 µM (active),
Cc1ccc(Cc2c(-c3ccco3)nc3c4ccccc4ccn23)cc1,8.2 µM (active),
COc1ccccc1C(=O)COC(=O)c1cccs1,6.51 µM (active),
COc1ccccc1NC(=O)c1cc(Cl)nc2ccccc12,5.17 µM (active),

SMILES,Potency,activation
Cc1cc(C)c(C#N)c(OCC(=O)c2ccc(Br)cc2)n1,4.61 µM (active),
Cn1c(/C(C#N)=C(\O)c2cc(Cl)sc2Cl)nc2ccccc21,2.31 µM (active),
COc1cc(NC(=S)Nc2ccccn2)c(OC)cc1Cl,5.17 µM (active),
Cc1cccc(-c2n[nH]c(=S)n2/N=C/C=C/c2ccco2)c1,2.06 µM (active),
CCOC(=O)c1sc(NC(=O)c2ccco2)nc1C,2.59 µM (active),
O=c1[nH]ncc(N/N=C\c2cccs2)c1Cl,20.6 µM (active),
S=c1[nH]nc(-c2ccccc2)n1/N=C/C=C/c1ccco1,,29.9% (inactive)
COc1ccc(Cl)cc1NC(=O)c1ccco1,4.61 µM (active),
CSc1nnc(-c2ccco2)c(-c2ccco2)n1,11.6 µM (active),
O=C1C(=Cc2ccccc2Cl)CCc2ccccc21,20.6 µM (active),
Cc1ccc(S(=O)(=O)c2nc(S(C)(=O)=O)sc2N2CCC(C)CC2)cc1,20.6 µM (active),
COC(=O)c1c(NC(=O)c2ccco2)sc(C)c1C,2.59 µM (active),
N/C(=N\OC(=O)c1cc(Cl)ccc1Cl)c1cccnc1,2.59 µM (active),
c1ccc(N=NC2=NN(c3ccccc3)CS2)cc1,5.8 µM (active),
Cc1nn(C)c(C)c1/C=C(/C(=O)C(C)(C)C)n1cncn1,11.6 µM (active),
Cc1csc(NC(=O)c2cc(-c3ccco3)nc3ccccc23)n1,2.59 µM (active),
COC(=O)/C=C1/S/C(=N/N=C/c2ccco2)NC1=O,0.82 µM (active),
O=c1nc2c(O)cccn2c2c1c(=O)[nH]c1ccccc12,2.31 µM (active),
Clc1ccccc1C=NNc1ccccn1,2.31 µM (active),
O=C(NN/C(=N/S(=O)(=O)c1ccc(Cl)cc1)c1ccccc1)c1cccc(Cl)c1,9.2 µM (active),
Cc1ccc(S(=O)(=O)/N=C(/NNC(=O)c2cccc(Cl)c2)c2ccccc2)cc1,18.4 µM (active),
O=C(Nc1cccc([N+](=O)[O-])c1)Nc1cccs1,18.4 µM (active),

SMILES,Potency,activation
O=C(Nc1nnc(-c2ccccc2F)s1)C1CCCO1 (configuration not stated),7.31 µM (active),
N/C(=N\OC(=O)c1ccccc1Cl)c1ccncc1,9.2 µM (active),
N#Cc1c(NC(=O)c2ccc([N+](=O)[O-])o2)sc2c1CCC2,3.66 µM (active),
CCCS(=O)(=O)c1nc(S(=O)(=O)c2ccc(C)cc2)c(N2CC(C)OC(C)C2)s1 (configuration not stated),,7.58% (inactive)
CC(/C=C/c1ccco1)=N\NC(=O)CNc1ccc2ccccc2c1,16.4 µM (active),
Cc1csc(NC(=S)NC(=O)c2ccccc2)n1,11.6 µM (active),
O=C(C=Cc1ccco1)c1ccc2ccccc2c1,2.59 µM (active),
O=C(Nc1nc2c(ccc3ccccc32)s1)c1ccco1,1.16 µM (active),
C#CCSc1nc(-c2ccccc2)cc(C(F)(F)F)c1C#N,11.6 µM (active),
COc1ccc2oc3ccccc3c(=O)c2c1,23.1 µM (active),
NC(=O)c1oc2ccccc2c1NC(=O)c1ccco1,2.31 µM (active),
Cn1c(N/N=C/c2cccs2)cc(=O)n(C)c1=O,2.59 µM (active),
Fc1ccc2nncc(SCc3ccccc3Cl)c2c1,2.06 µM (active),
O=c1c2cc3c(=O)n(-c4ccccc4O)c(=O)c3cc2c(=O)n1-c1ccccc1O,,3.75% (inactive)
N#Cc1nc(-c2ccco2)oc1N1CCCC1,2.31 µM (active),
Oc1ccccc1C=NN=Cc1c(O)ccc2ccccc12,3.66 µM (active),
CC(C)c1ccc(NC(=O)c2cc(Br)ccc2Br)cc1,5.8 µM (active),
Cc1cc(SCC(=O)c2cccs2)nc2ccccc12,2.59 µM (active),
O=c1c(-c2ccco2)[n+]([O-])c2ccccc2n1OCc1c(F)cccc1F,0.58 µM (active),
N=c1oc2ccccc2cc1-c1nc(-c2ccccc2)cs1,3.66 µM (active),
Nc1c(C(=O)Nc2ccccc2Br)sc2nc(-c3cccs3)ccc12,14.6 µM (active),
O=[N+]([O-])c1cccc2ccc(/C=C/c3ccc(Cl)cc3)nc12,1.16 µM (active),

SMILES,Potency,activation
O=C(/C=C/c1ccccc1[N+](=O)[O-])N1CCc2ccccc2C1,20.6 µM (active),
Cc1ccc(S(=O)(=O)c2nc(S(C)(=O)=O)sc2N2CCC(O)CC2)cc1,9.2 µM (active),
Oc1ccc(Cl)cc1-c1cc(-c2ccco2)[nH]n1,3.66 µM (active),
Cc1ccc2cc3c(NC(=O)c4ccco4)nn(C)c3nc2c1,2.59 µM (active),
CC(C)Cc1cc(-c2ccco2)c(C#N)c(N)n1,1.3 µM (active),
C/C(=N\NC(=S)Nc1cccc(C)c1)c1ccco1,2.31 µM (active),
CC(C)(C)C(=O)/C=c1\[nH]c(=O)/c(=C\c2ccccc2F)s1,2.31 µM (active),
CN(C)c1oc(/C=C/c2ccccc2)nc1C#N,3.26 µM (active),
CC(=O)N(/N=C1\Sc2ccccc2C1=O)c1ccccc1,20.6 µM (active),
N#C/C(=C\c1ccccc1)c1ccccn1,13 µM (active),
Nc1nc(Nc2cccc(Cl)c2)nc(NCCO)c1[N+](=O)[O-],2.59 µM (active),
C=C1C2=C(C(=O)N1OC)[C@@H](O)[C@@](C)(O)[C@@H](CCCCC)O2,23.1 µM (active),
Cc1nc(-c2ccccn2)sc1C(=O)Nc1ccc(F)cc1,2.31 µM (active),
Nc1nccc(/C=C/c2c(F)cccc2Cl)n1,9.2 µM (active),
CC(=O)Nc1ccc(N=Nc2ccccc2)cc1[N+](=O)[O-],3.66 µM (active),
C/C(=N\NC(=O)c1c[nH]c2ccccc12)c1ccco1,3.66 µM (active),
COC(=O)[C@@]1(Sc2ccc(C)cc2)CC(=O)N(C(=O)/C=C/c2ccccc2)[C@@H]1c1ccccc1,3.66 µM (active),
C=C(C)CNC(=S)N/N=C(\C)c1ccc(Cl)s1,2.59 µM (active),
Cc1cc(C)cc(OC(=O)CS(=O)c2ccc(C(F)(F)F)cc2[N+](=O)[O-])c1 (configuration not stated),18.4 µM (active),
